Measured values: paper PMC7819943, “Rice protein-binding microarrays: a tool to detect cis-acting elements near promoter regions in rice”
Over roughly 39,000 sequences, “fluorescence intensity (a.u.)” has its median near 4,300; the highest 2% begin near 39,000. The sample as a whole holds a higher share of the highest values than the screen did.

What follows are sequences tested against T1, OsSMF1 (Oryza sativa, UniProt Q6ZLB0 1-436) (assay: protein-binding microarray (RPBM); PBS, 2% BSA, 51.3 ng/ul salmon testes DNA, 50 uM zinc acetate, 200 nM TF, 25 C, 1 h; high values mean tight binding). Conditions: protein: recombinant; tags: N-terminal polyhistidine and DsRed monomer fusion (pET32a); chain copies: 2; label: CyDye5-dUTP incorporated in the synthesized complementary strand; 3' TTTTT single-stranded linker to array surface; dsDNA, one strand shown.
T1 sequence: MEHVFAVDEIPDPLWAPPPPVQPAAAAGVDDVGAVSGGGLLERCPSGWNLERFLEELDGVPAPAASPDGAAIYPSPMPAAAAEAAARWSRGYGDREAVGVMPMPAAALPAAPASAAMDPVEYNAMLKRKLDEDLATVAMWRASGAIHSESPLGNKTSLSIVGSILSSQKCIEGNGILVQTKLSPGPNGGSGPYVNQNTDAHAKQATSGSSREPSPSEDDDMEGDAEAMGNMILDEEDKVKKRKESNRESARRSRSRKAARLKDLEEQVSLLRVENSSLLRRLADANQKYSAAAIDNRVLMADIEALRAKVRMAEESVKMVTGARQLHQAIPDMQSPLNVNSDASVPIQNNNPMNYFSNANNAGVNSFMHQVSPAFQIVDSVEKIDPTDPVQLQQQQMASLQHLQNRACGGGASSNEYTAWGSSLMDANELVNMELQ
In short: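 Ni–NTA purification followed expression in E. coli BL21-CodonPlus of transcription factors fused N-terminally to a polyhistidine tag and DsRed. At 200 nM in PBS with 2% BSA, salmon testes DNA and 50 µM zinc acetate, the protein was incubated for 1 h at 25 °C with a custom Agilent array that had been primer-extended with Cy5-dUTP and blocked with 2% BSA. After washing, the array was read on an Axon 4000B scanner. The binding signal is per-feature fluorescence intensity in arbitrary units.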
With “GCGGCGCATCCAGGAGGTTGAGTCGAGCACGCCACCGCTGCGGAGTCACCTAGTGCAG” the binding signal was 3420 fluorescence intensity (a.u.). In the case of “TATTTGTATTATGTTGCAAATGTTGCAATATATATATTTACGGAGTCACCTAGTGCAG”, the binding signal is reported as 15300 fluorescence intensity (a.u.). “ACCACCACCTCGGCATCTCCTCGTCCTCGAGCCCAATACTCGGAGTCACCTAGTGCAG” was tested, and the binding signal was 3660 fluorescence intensity (a.u.). “ACATCACCACCCACCTCACCCTGCCGCTCCCGAGCGCGATCGGAGTCACCTAGTGCAG” was tested, and the binding signal was 4000 fluorescence intensity (a.u.). With “CTTCCCGCCGCCGCCACTGCCACGAACAGTTCGCTCACCGCGGAGTCACCTAGTGCAG” the binding signal was 3200 fluorescence intensity (a.u.). With “TCCCGCAGGAGTTCCACCCACGTGTCATAAACCATTACAGCGGAGTCACCTAGTGCAG” the binding signal was 12800 fluorescence intensity (a.u.). “TGAATTGGAGCGACCGTGAGAGGTAGCATAGAATGTCATGCGGAGTCACCTAGTGCAG” was tested, and the binding signal was 3270 fluorescence intensity (a.u.). For “CAAAAGGACCATGGTGTGTGGATGACATGACTAGTGAGGCCGGAGTCACCTAGTGCAG”, the binding signal was 4650 fluorescence intensity (a.u.). In the case of “TGTTGATGGCGTCATTATTTACATGGTATGGTGCATTTGGCGGAGTCACCTAGTGCAG”, the binding signal is reported as 14600 fluorescence intensity (a.u.). For “CTCTTCTCCACCTCAACATTTAGCCGGCTTATAGCTACTACGGAGTCACCTAGTGCAG”, the binding signal was 3960 fluorescence intensity (a.u.). “CAGACCAGGGTTACTCTCCTCAACATTCTTAGCTCATAGACGGAGTCACCTAGTGCAG” was tested, and the binding signal was 47700 fluorescence intensity (a.u.). “ACAGGGTTGCCAAGCTCTTACTCAACCTAAACCACCAGAACGGAGTCACCTAGTGCAG” was tested, and the binding signal was 3200 fluorescence intensity (a.u.). For “TGAACCCCACATGTCAGCTTTACTACTCCCTTCTTCCCTACGGAGTCACCTAGTGCAG”, the binding signal was 4350 fluorescence intensity (a.u.). “CGCGACACGACACGACACGACACGACGGCACGAGCCCACCCGGAGTCACCTAGTGCAG” was tested, and the binding signal was 4540 fluorescence intensity (a.u.). For “GGAAAGTGGACAATTAAATCAAGCGATGATGTGGATGTGGCGGAGTCACCTAGTGCAG”, the binding signal was 5830 fluorescence intensity (a.u.). With “TTCATCCTCGGCCACTCCTACGTCAAGGCCAAGAGCGGCTCGGAGTCACCTAGTGCAG” the binding signal was 3600 fluorescence intensity (a.u.). In the case of “TGGCAAATCTCATCAGCAACAGGGACCTCTTGGTGTGACTCGGAGTCACCTAGTGCAG”, the binding signal is reported as 4290 fluorescence intensity (a.u.). In the case of “CAAATACTACATCACACAGGTCAGCAGAAATTTCACTCTTCGGAGTCACCTAGTGCAG”, the binding signal is reported as 4100 fluorescence intensity (a.u.). For “CTCTTCAGGGAACAGAATCAAATCAGCATTTTAACTAACTCGGAGTCACCTAGTGCAG”, the binding signal was 40100 fluorescence intensity (a.u.). In the case of “CCGTTTCCGAATCTCGAGGCGCAAGAGGCCATCGAACGGCCGGAGTCACCTAGTGCAG”, the binding signal is reported as 38300 fluorescence intensity (a.u.). In the case of “TTTATCTAATTAAAATATATTTATAGCTGACTAATAGTCTCGGAGTCACCTAGTGCAG”, the binding signal is reported as 3480 fluorescence intensity (a.u.). With “TGTGGAGTCCACGTGGGACTTAGCCGCCACATCAATAAAACGGAGTCACCTAGTGCAG” the binding signal was 9160 fluorescence intensity (a.u.). With “TGACCAAAATTTGAAACTTTCAATACAATTATGAAACTTTCGGAGTCACCTAGTGCAG” the binding signal was 6370 fluorescence intensity (a.u.). With “TTAGATGAAACCACGATTTGTCAAAATGCATCCAAAACTTCGGAGTCACCTAGTGCAG” the binding signal was 43100 fluorescence intensity (a.u.). For “GCCAAGCCAAACCAATCCAAGCCAAGCCAAATGAATGATTCGGAGTCACCTAGTGCAG”, the binding signal was 3150 fluorescence intensity (a.u.). “GTTAATCTCAATAAAATACTTAGCTCCATAAATAATTTTGCGGAGTCACCTAGTGCAG” was tested, and the binding signal was 36700 fluorescence intensity (a.u.). For “CCCAGCTGTCTTTCCTCCAGGTCACCTGACAAATGTCACTCGGAGTCACCTAGTGCAG”, the binding signal was 3950 fluorescence intensity (a.u.). “GAAAACTAGTCCAAAATGAGTCTTTGCTTCAATGCAAACGCGGAGTCACCTAGTGCAG” was tested, and the binding signal was 39000 fluorescence intensity (a.u.). “AAATACGGAGAGAAGAAGGCTCACTAAGCGCGCTTACTATCGGAGTCACCTAGTGCAG” was tested, and the binding signal was 42500 fluorescence intensity (a.u.). In the case of “ATCTTAAATACTACTAGAAATTAACGGAGACTAAGGCTTGCGGAGTCACCTAGTGCAG”, the binding signal is reported as 26500 fluorescence intensity (a.u.). In the case of “CTTATCAGTCGTAGCTCAACCTATAAGAGGCCTAAATATACGGAGTCACCTAGTGCAG”, the binding signal is reported as 32800 fluorescence intensity (a.u.). For “TGCCAAATGTTGAAACACTTACAGTAGCATCTAATGAAGTCGGAGTCACCTAGTGCAG”, the binding signal was 16000 fluorescence intensity (a.u.). For “AGCTTTTCTTTTCTACACAAAGGGAAGGGAAAGAAGAAACCGGAGTCACCTAGTGCAG”, the binding signal was 37800 fluorescence intensity (a.u.). With “CCCAGGGAGGCCAAACTACAAAGGCGATGCTTTCTACACACGGAGTCACCTAGTGCAG” the binding signal was 41500 fluorescence intensity (a.u.). “AACTACACACAAAGCCGAGCCAAAGTCTCTAGGTCAAAGTCGGAGTCACCTAGTGCAG” was tested, and the binding signal was 20600 fluorescence intensity (a.u.). For “GCGAGCTGTGCCGTTCTTGATCACCGAGGCGATGGCGGCGCGGAGTCACCTAGTGCAG”, the binding signal was 39200 fluorescence intensity (a.u.). For “CACTAGCTTGTTATATTTACGTGGCACACTTTGATGAGTACGGAGTCACCTAGTGCAG”, the binding signal was 11500 fluorescence intensity (a.u.). “CGCCTTATCCTCCCGCCTTTTCACGTCCCGCCACGCCGACCGGAGTCACCTAGTGCAG” was tested, and the binding signal was 4060 fluorescence intensity (a.u.). For “CGCTCGACTTCTCTTCTCTCATACACGTGTCATTAAATTTCGGAGTCACCTAGTGCAG”, the binding signal was 8480 fluorescence intensity (a.u.). In the case of “ACCTGTGAATGTCTCTAGTGTGACGACTCTACTTCAGTTTCGGAGTCACCTAGTGCAG”, the binding signal is reported as 4050 fluorescence intensity (a.u.). In the case of “GAGGGGCGCGGGCGCCGAGCTCCATCTGGCGAGCAGGGTACGGAGTCACCTAGTGCAG”, the binding signal is reported as 42200 fluorescence intensity (a.u.). “TATGACTAATCATGGACTAATTAGGCTCAAAAGATTCGTCCGGAGTCACCTAGTGCAG” was tested, and the binding signal was 33200 fluorescence intensity (a.u.). For “TTGTTGAAGCAGTTTAATGTTAATAGTATACTAACATTAACGGAGTCACCTAGTGCAG”, the binding signal was 28600 fluorescence intensity (a.u.). “GATTCTTCTATGTGGCATGAGGTAACCCTGGGTCGGCTTGCGGAGTCACCTAGTGCAG” was tested, and the binding signal was 4110 fluorescence intensity (a.u.). For “TTATATCGTTTTAATTTCAATTAAACTTTCAATTTTAGTGCGGAGTCACCTAGTGCAG”, the binding signal was 48400 fluorescence intensity (a.u.). “TGTCATTGACTCACGTGGGTCCTACATGTCATTGAGCTTTCGGAGTCACCTAGTGCAG” was tested, and the binding signal was 10300 fluorescence intensity (a.u.). In the case of “CTTTTGGTCTCGCGCCCACTGACACGTGGGTCCCACGCTCCGGAGTCACCTAGTGCAG”, the binding signal is reported as 6100 fluorescence intensity (a.u.). “TCAGCAGTAAAGGACAGAAGGCGAAAAGATTTGAGATCTTCGGAGTCACCTAGTGCAG” was tested, and the binding signal was 65500 fluorescence intensity (a.u.). “CGCATTGAGCCATTTACACTACACACACAGCCCCAGATTCCGGAGTCACCTAGTGCAG” was tested, and the binding signal was 3420 fluorescence intensity (a.u.). “CTTCAGTCCCGGTTGGTAAGGCTCAGCCGGCCACGTGGCTCGGAGTCACCTAGTGCAG” was tested, and the binding signal was 17200 fluorescence intensity (a.u.). For “GGCTGCGGCGCTGTCCCTCCGTCTGCGTGATCCGACAACCCGGAGTCACCTAGTGCAG”, the binding signal was 3800 fluorescence intensity (a.u.). “TAGCCGTTAGTGCCACGTGGCGCCTTCCCATTCGACCGCCCGGAGTCACCTAGTGCAG” was tested, and the binding signal was 40600 fluorescence intensity (a.u.). In the case of “TTTCGGTCATGAAAACTCAGGACCAAATTTCATCCAAATACGGAGTCACCTAGTGCAG”, the binding signal is reported as 29300 fluorescence intensity (a.u.). “CGTGATCAATTCGCCTCATGCTGGCGTGACGCGGACCGAGCGGAGTCACCTAGTGCAG” was tested, and the binding signal was 6720 fluorescence intensity (a.u.).
